This excerpt belongs to a sample that is enriched for hits.
BLM inh: qHTS Assay for Inhibitors of Bloom's syndrome helicase (BLM) | RecQ-like DNA helicase BLM (Homo sapiens), P54132 | recombinant BLM DNA unwinding, fluorescence dequenching | Potency, µM (doses to about 56.1 µM), hits mostly inhibitors | 350,000 tested, 0.2% active | AID 2528, 2010; further: nearly all actives have a fitted effect of over 35% in size
L3MBTL1 block: qHTS Assay for the Inhibitors of L3MBTL1. Lethal(3)malignant brain tumor-like protein 1 (Homo sapiens), Q9Y468. AlphaScreen L3MBTL1–H3K9me1 peptide binding. Potency, µM (titrated, usually from 57.1 µM), actives largely listed as inhibitors. 230,000 tested, 0.66% active. AID 485360, 2010; further: nearly all actives have a fitted effect of over 60% in size
Target sequence (Q9Y468 whole entry, looked up): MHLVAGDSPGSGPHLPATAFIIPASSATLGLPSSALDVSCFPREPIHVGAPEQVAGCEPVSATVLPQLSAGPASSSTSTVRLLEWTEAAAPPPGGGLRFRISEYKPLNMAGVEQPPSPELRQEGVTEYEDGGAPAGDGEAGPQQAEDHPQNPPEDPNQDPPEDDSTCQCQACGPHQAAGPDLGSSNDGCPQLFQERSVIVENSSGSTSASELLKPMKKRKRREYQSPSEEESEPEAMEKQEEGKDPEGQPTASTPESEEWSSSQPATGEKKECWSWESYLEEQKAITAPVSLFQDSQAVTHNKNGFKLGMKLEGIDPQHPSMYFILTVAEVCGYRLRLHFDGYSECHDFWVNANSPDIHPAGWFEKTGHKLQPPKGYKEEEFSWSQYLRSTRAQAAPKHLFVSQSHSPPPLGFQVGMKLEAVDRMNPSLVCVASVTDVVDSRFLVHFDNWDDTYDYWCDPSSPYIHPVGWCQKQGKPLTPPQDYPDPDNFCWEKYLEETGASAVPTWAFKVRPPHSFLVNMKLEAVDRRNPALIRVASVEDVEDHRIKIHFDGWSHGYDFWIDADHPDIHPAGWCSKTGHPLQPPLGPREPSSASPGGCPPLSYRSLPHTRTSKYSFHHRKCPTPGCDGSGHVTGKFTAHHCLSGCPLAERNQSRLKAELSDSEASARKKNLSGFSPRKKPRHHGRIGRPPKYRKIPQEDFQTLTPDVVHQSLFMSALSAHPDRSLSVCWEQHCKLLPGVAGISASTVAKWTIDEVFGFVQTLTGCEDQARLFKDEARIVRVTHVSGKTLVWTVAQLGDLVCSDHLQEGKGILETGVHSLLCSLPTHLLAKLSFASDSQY
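Read-out is AlphaScreen signal from streptavidin donor and nickel chelate acceptor beads (10 ug/mL final each) bridging L3MBTL1 (50 nM) and biotinylated K9-monomethylated H3(1-15) peptide (75 nM), after 30 min compound exposure at room temperature.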
TDP1 block: qHTS Assay for Inhibitors of Tyrosyl-DNA Phosphodiesterase (TDP1); Tyrosyl-DNA phosphodiesterase 1 (Homo sapiens), Q9NUW8; recombinant TDP1, AlphaScreen DNA substrate cleavage; Potency, µM (highest dose often 130 µM), most hits filed as inhibitors; 350,000 tested, 0.28% active; AID 485290, 2010; further: nearly all actives have a fitted effect of over 40% in size
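Recombinant human Tdp1 (E. coli-expressed, 1 nM final) preincubated with compounds 15 min at room temperature, then 5'-biotin/3'-phosphotyrosine-FITC DNA substrate (15 nM final) added for 5 min. AlphaScreen beads (10 ug/ml final) added 10 min; cleavage lowers signal.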
APEX1 inh: qHTS Assay for Inhibitors of the Human Apurinic/apyrimidinic Endonuclease 1 (APE1); DNA repair nuclease/redox regulator APEX1 (Homo sapiens), P27695; 350,000 tested, 0.35% active; recombinant APE1, TAMRA/BHQ-2 abasic DNA cleavage fluorescence; Potency, µM (highest dose often 65.8 µM), actives largely listed as inhibitors; further: nearly all actives have a fitted effect of over 55% in size
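Endonuclease cleavage of a quenched abasic-site DNA duplex (50 nM) by APE1 (0.75 nM) was tracked by TAMRA dequenching. Compounds were preincubated with enzyme 15 min at room temperature; data normalized to buffer-only and DMSO wells plus NSC13755 control.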
JMJD2E inh: qHTS Assay for Inhibitors of Human Jumonji Domain Containing 2E (JMJD2E). Lysine-specific demethylase 4E (Homo sapiens), B2RXH2. JMJD2E catalytic domain, FDH-coupled NADH fluorescence (FDH is formaldehyde dehydrogenase). Potency, µM (titrated, usually from 57.1 µM), usual class: inhibitors. 230,000 tested, 1.6% active; active means well fitted inhibition curve with a large enough effect, not every such curve was filed as active; inconclusive means small, poorly fitted or top-dose-only effect, or another doubt; inactive means no such curve, though single readings can be large or run the other way; further: nearly all actives have a fitted effect of over 50% in size
RECQ1 inh: qHTS Assay for Inhibitors of RecQ-Like Dna Helicase 1 (RECQ1); RECQ1 DNA unwinding, red fluorescence kinetic read; Potency, µM (highest dose often 57.3 µM), actives largely listed as inhibitors; 240,000 tested, 0.54% active; ATP-dependent DNA helicase Q1 (Homo sapiens), P46063; further: nearly all actives have a fitted effect of over 30% in size
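50 nM RECQ1T1 preincubated 15 min with compound in Tris pH 8.0 buffer with MgCl2, DTT, Tween-20 and 2.5 ug/ml poly(dI-dC); started with 200 nM TAMRA/BHQ-2 forked duplex and 2 mM ATP. Unwinding read as fluorescence (525/598 nm), two reads 2 h apart.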
A number is an active result; i = inactive; ? = inconclusive; nt = no result given; ! = not confirmed by another sample; [ ] = another dose, or the depositor's remark. Unless noted, the call rests on the fitted dose curve; in most records, active means well fitted curve in the direction sought with a large enough effect; inconclusive means small, poorly fitted or top-dose-only effect, or another doubt; inactive means no such curve, though single readings can be large; an effect the other way counts as inactive or inconclusive.

SMILES	BLM inh	L3MBTL1 block	TDP1 block	APEX1 inh	JMJD2E inh	RECQ1 inh
COc1ccccc1NC(c1cccnc1)c1ccc2cccnc2c1O (centres undefined)	i	?	i	i	11µM	i
C=Cc1cc2c(s1)c1cnn(Cc3ccccc3F)c(=O)c1n2C	nt	nt	i	nt	nt	nt
Cc1ccc2c(CNCCc3ccco3)c(C(=O)O)n(Cc3ccc(F)cc3)c2c1	i	nt	i	nt	nt	nt
CCCCC(=O)Nc1ccc(C(=O)NNC(=O)c2ccc(C)c(Br)c2)cc1	i	i	nt	25µM	i	i
COc1ccc(C)cc1NC(=O)Nc1ccccc1OCc1cc(=O)n2ccccc2n1	i	nt	i	nt	nt	nt
CC(=O)OC[C@@H]1O[C@@H](O/N=C2/C[C@@H](O)[C@@H](O)[C@@H]3[C@@H]4C(=O)N(Cc5ccccc5)C(=O)[C@H]4CC[C@@H]23)[C@H](OC(C)=O)[C@H](OC(C)=O)[C@@H]1OC(C)=O	i[12.4 µM]	nt	i[21 µM]	i[12.4 µM]	nt	i[11.5 µM]
COc1ccccc1C(=O)NNC(=O)C1CC=CCC1 (centres undefined)	i	i	35µM	i	nt	nt
CC1NC(=O)NC1CCCCCC(=O)NCCc1ccccc1 (centres undefined)	i	1.4µM	i	i	i	i
Nc1ccc(OC(=O)Nc2ccc(O)cc2)cc1	?	nt	i	?	18µM	i
O=C(CNC(=O)c1ccc(Br)o1)NCc1cccc(Cl)c1	i	nt	i	i	nt	nt
CN(c1ccc(F)cc1)S(=O)(=O)c1ccc(Cl)c(C(=O)Nc2ccncc2)c1	nt	i	nt	i	nt	nt
O=C(c1cccc(Br)c1)N1CCCc2ccccc21	i	i	nt	i	nt	nt
CC(C)c1ccc(Cn2cnc3c(cnn3C(C)(C)C)c2=O)cc1	nt	nt	nt	i	nt	nt
CCn1c(CSc2nnc(-c3cccnc3)n2-c2ccccc2C)nc2cc(C(=O)O)ccc21	i	?	i	?	?	32µM
COc1ccccc1/C=N/Nc1cc(C)nc2ccc(C)cc12	i	i	nt	i	nt	nt
COc1ccc(C(NC(=O)C(C)C)c2ccc3cccnc3c2O)cc1 (centres undefined)	i	nt	nt	i	28µM	i
CC12C=C(/C=C/C=C/c3ccco3)C(C)(C1)C(/C=C/c1ccco1)CC2=O (centres undefined)	i[12.4 µM]	nt	2µM	?	nt	1.4µM
Nc1ccn([C@@H]2O[C@H](CO)[C@H](O)C2(F)F)c(=O)n1	i	nt	nt	nt	nt	nt
COC(=O)C(N)Cc1ccc(O)c(O)c1 (centres undefined)	i	nt	?	?	14µM	i
CCCC(=O)NC(c1ccco1)c1cc([N+](=O)[O-])c2cccnc2c1O (centres undefined)	i	nt	i	i	28µM	i
O=c1[nH]c(/C=C\c2cccc(O)c2)nc(O)c1[N+](=O)[O-]	i	i	nt	i	nt	nt
O=C1C(=O)c2ccc(-c3ccccc3)cc2-c2ccccc21	8.9µM	?	i	i	i	i
COc1ccc(COC(=O)c2c(C)nn(-c3ccccc3)c2Cl)cc1	i	nt	56µM	i	nt	nt
O=[N+]([O-])c1cc(CN2CCOCC2)c2cccnc2c1O	i	1.3µM	i	i	i	i
CC(C)Cn1c(N)c(C(=O)COC(=O)C2Cc3ccccc3CN2S(C)(=O)=O)c(=O)n(C)c1=O (centres undefined)	nt	?	28µM	i	nt	nt
SMILES	BLM inh	L3MBTL1 block	TDP1 block	APEX1 inh	JMJD2E inh	RECQ1 inh
O=c1cc(-c2cccc(O)c2O)oc2ccccc12	i	nt	i	i	7.08µM	6.31µM
CCN(CC)c1ccc(/C=N/NC(=O)c2ccco2)cc1	i	i	i	i	?	i
Cc1nn(Cc2ccc(F)cc2)c(C)c1NC(=O)c1cc2ncc(Br)cn2n1	i	i	31.6µM	i	i	i
Oc1c(C(Nc2ccccn2)c2ccccc2F)ccc2cccnc12 (centres undefined)	i	nt	i	nt	nt	nt
CC(C)(C)n1ncc2c(=O)n(Cc3ccc(Cl)c(SC(F)(F)F)c3)cnc21	nt	nt	nt	i	nt	nt
CCC(=O)Nc1nnc(Sc2ccc(N(C)C)cc2)s1	i	i	45µM	i	i	i
Nc1ccc(C(=O)O)c(O)c1	i	i	i	i	7.08µM!	i
COc1ccc(NC(=S)Nc2ccc3nc(C)c(C)nc3c2)cc1	i	i	i	i	i	i
C/C(=C\C=C(C#N)C#N)c1cc(C#N)c(N)o1	?	i	i	?	?	14.1µM
O=C(Nc1ccc(C(=O)N2CCCCC2)cc1)c1ccc(Br)cc1	i	i	i	i	i	i
CCC(=O)O[C@@H]1CC(=O)O[C@H](C)C/C=C/C=C/[C@H](O)[C@H](C)C[C@H](CC=O)[C@H](O[C@@H]2O[C@H](C)[C@@H](O[C@H]3C[C@@](C)(O)[C@@H](OC(=O)CC)[C@H](C)O3)[C@H](N(C)C)[C@H]2O)[C@H]1OC	nt	nt	nt	i	nt	nt
COc1cc(/C=C2\C(=O)N(c3ccccc3)N=C2C)ccc1Oc1ccc([N+](=O)[O-])cc1[N+](=O)[O-]	i	i	i	?	?	i
O=C1CCc2cc(S(=O)(=O)Nc3cccc(Br)c3)ccc2N1	nt	nt	i	nt	nt	nt
COc1ccc(OCC(O)CN2CCN(c3ccc(Cl)cc3)CC2)cc1 (centres undefined)	i	nt	i	i	i	i
CC(=O)NS(=O)(=O)c1ccc(NC(=O)c2ccc(NC(=O)c3cccs3)cc2)cc1	nt	i	45µM	?	nt	nt
O=C1c2cccc3cccc(c23)N1Cc1ccc(F)cc1	i	i	i	i	i	i
Cc1cc(N2C(=O)c3ccccc3C2=O)no1	nt	nt	i	nt	nt	nt
CCc1ccc(Nc2nnc(SCC(=O)NC(=O)CN3CCCC3=O)s2)cc1	nt	i	18µM	13µM	nt	nt
CCCCC(OC(=O)CNC(=O)c1ccccc1)C(=O)Nc1cc(C(F)(F)F)ccc1Cl (centres undefined)	nt	nt	i	nt	nt	nt
O=c1[nH][nH]cc1C=Nc1ccccc1O	i	i	i	i	25µM	i
CC(=O)C1=C(c2ccccc2)NC(=O)NC1c1ccc(O)c(O)c1 (centres undefined)	i	?	i	40µM	?	i
CC(C)OC(=O)[C@@H]1CC[C@H](C)[C@@H](CCCC=O)O1	i	nt	i	i	i	i
CC(C)(C)c1ccc(OCCn2c(CCNC(=O)C3CCCCC3)nc3ccccc32)cc1	nt	nt	i	nt	nt	nt
CCOc1ccc2nc(N(Cc3cccnc3)C(=O)c3ccco3)sc2c1	i	nt	i	nt	nt	nt
